Measured values as given in ChEMBL document CHEMBL1857833, “Screening and optimization of specific chemical series against human African Trypanosomiasis (HAT)”.
Screen size: about 4,400 compounds; about 390 (8.9%) showed an effect of 50% or more. For the sample, strong results were picked, then their nearest neighbours and some compounds at random.

The compounds below were run on Trypanosoma brucei (assay: DNDI: Inhibition of Human African Trypanosomiasis, SBRI 427, in vitro at 2 ug.mL-1).
Type: functional

Structure (SMILES) | % inhibition
CC(C)c1ccc(N/C(=N\O)c2cccnc2OCC(F)(F)F)cc1 | 1%
COc1ccc(Oc2ncccc2/C(=N/O)NCC(C)C)cc1 | -7%
CCOc1ccc(Oc2cc(/C(=N/O)N3CCC4CCCCC4C3)ccn2)cc1 (stereo not drawn) | 16%
O/N=C(/c1ccc(Oc2cccc3c2CCCC3)nc1)N1CCN(c2ccc(F)cc2)CC1 | 26%
N#CCCN(Cc1coc(-c2ccc(F)cc2)n1)c1ccccc1 | -10%
CC(C)(C)COc1ncccc1/C(=N/O)NCc1ccccc1 | 17%
CCN(Cc1coc(-c2cccc(OC)c2)n1)c1cccc(C)c1 | -18%
Cc1ccc(Oc2nc(C)ccc2/C(=N/O)NC2CCCCC2)c(C)c1 | 100%
CC(CNCc1coc(-c2cccc3ccccc23)n1)c1ccccc1 (stereo not drawn) | 8%
Cc1ccc(/C(=N/O)NCC(C)(C)C)c(Oc2cccc(F)c2)n1 | 99%
Cc1ccc(/C(=N/O)NCc2ccncc2)c(Oc2cc(Cl)ccc2Cl)n1 | -10%
Cc1nccn1/C(=N\O)c1ccnc(Oc2cccc3cnccc23)c1 | 14%
CCOc1ccccc1-c1nc(CN2CCN(C(c3ccccc3)c3ccccc3)CC2)co1 | 5%
Cc1ccc(/C(=N/O)NCc2c(F)cccc2F)c(OCc2ccc(C(C)C)cc2)n1 | 16%
O/N=C(\NCc1ccccc1)c1ccnc(Oc2ccc(F)c(Cl)c2)c1 | 24%
Fc1ccc(-c2nc(CNC3CCN(Cc4ccccc4)CC3)co2)cc1 | -17%
FC(F)(F)CNCc1coc(-c2ccc(Cl)cc2Cl)n1 | 23%
CC1CC(C)CN(/C(=N\O)c2ccc(Oc3ccc(Cl)cc3)nc2)C1 (stereo not drawn) | 0%
CCOc1ccccc1CN/C(=N\O)c1cccnc1Oc1c(F)cccc1F | 41%
CCOC(=O)C1CCCCN1Cc1coc(-c2ccccc2Br)n1 (stereo not drawn) | -3%
CC1CCCCN1CCCNCc1coc(-c2ccco2)n1 (stereo not drawn) | 23%
CCCC(C)NCc1coc(-c2ccccc2Br)n1 (stereo not drawn) | -7%
O/N=C(\NCc1ccccc1)c1ccc(Oc2cc(Cl)ccc2Cl)nc1 | 31%
CSc1ccccc1Oc1ncccc1/C(=N/O)Nc1ccccc1 | 71%
CCOc1ccccc1-c1nc(CN(CC)Cc2ccncc2)co1 | 12%
c1coc(-c2nc(CN3CCCc4ccccc43)co2)c1 | 18%
CC(C)(C)CN/C(=N\O)c1ccnc(Oc2ccc(F)c(Cl)c2)c1 | 96%

Structure (SMILES) | % inhibition
CCOc1ccccc1-c1nc(CN2CCN(C(=O)C3CCCO3)CC2)co1 (stereo not drawn) | 8%
O/N=C(/c1cccnc1Oc1ccc(F)cc1)N1CCCCCC1 | 1%
COc1ccc(-c2nc(CNC34C[C@H]5C[C@@H](C3)C[C@@H](C4)C5)co2)cc1 | 3%
Cc1ccc(/C(=N/O)NCCN2CCCC2)c(OCc2cccc(F)c2)n1 | -12%
Clc1ccc(-c2nc(CNC3CCc4ccccc43)co2)c(Cl)c1 (stereo not drawn) | -4%
CCN(Cc1ccncc1)Cc1coc(-c2cccc3ccccc23)n1 | 27%
CCOc1ccccc1N(Cc1ccccc1)Cc1coc(-c2ccc(O)cc2)n1 | -16%
CSc1ccc(Oc2ncccc2/C(=N/O)NCc2cccnc2)cc1 | 2%
Cc1ccc(/C(=N/O)N(C)C2CCN(C)CC2)c(Oc2cccnc2)n1 | 9%
CCCCCCC(C)NCc1coc(-c2ccccc2OCC)n1 (stereo not drawn) | 41%
COc1ccc(NCc2coc(-c3cccc(OC)c3)n2)cc1 | 8%
CCOc1ccc(-c2nc(CNC3CC(C)CC(C)(C)C3)co2)cc1 (stereo not drawn) | 99%
CCN(CC)CCCC(C)NCc1coc(-c2ccccc2Cl)n1 (stereo not drawn) | 94%
CN(Cc1coc(-c2ccc(Br)cc2)n1)CC1OCCO1 | 11%
CC1CCC(N/C(=N\O)c2ccc(Oc3ccc4ccccc4c3)nc2)CC1 (stereo not drawn) | -9%
O/N=C(\NCC1CCCCC1)c1ccc(Oc2ccc3ccccc3c2)nc1 | 6%
Fc1cccc(-c2nc(CN3CCCCCC3)co2)c1 | 5%
O/N=C(\Nc1ccccc1)c1ccc(Oc2cccc3c2CCCC3)nc1 | 22%
CCCCN(C)Cc1coc(-c2ccccc2)n1 | 6%
O=[N+]([O-])c1ccc(N2CCN(Cc3coc(-c4cccc(F)c4)n3)CC2)cc1 | -6%
CC1CCN(/C(=N\O)c2ccc(Oc3ccc(Cl)cc3)nc2)CC1 | 26%
Cc1cc(C)cc(Oc2ccc(/C(=N/O)NC3CCC3)cn2)c1 | 99%
CSc1ccccc1Oc1ncccc1/C(=N/O)N1CCN(c2ccc(F)cc2)CC1 | 19%
COc1ccccc1Oc1ncccc1/C(=N/O)NCC1CC1 | 96%
O/N=C(\NCc1cccs1)c1ccc(Oc2c(F)c(F)cc(F)c2F)nc1 | 1%
CC1CC(N/C(=N\O)c2cccnc2Oc2c(F)cccc2F)CC(C)(C)C1 (stereo not drawn) | 98%
